Values without a mark were called inactive. No rule for the calls is given here.

This assay is described as follows: inhibitors of hydroxyurea-induced Chk1 phosphorylation, primary screen, imaging, HeLa, phospho-Chk1 nuclear intensity (AID 1187). Also: test concentration not given here. The note with it: hydroxyurea-induced phospho-Chk1 immunofluorescence imaging, higher = more signal.
With `COC(=O)[C@@]1(Cc2ccc(F)cc2)[C@H]2c3cc(C(=O)N4CCCC4)n(CCSCCO)c3C[C@H]2CN1C(=O)c1ccccc1`, the z-score is 0.827.

Regarding `C[N+](C)(C)CCCC[C@@H]1NC(=O)[C@H]2C[C@@H](C(=O)NCCCCCN)[C@@H](c3ccc(O)cc3)N2C1=O`, the z-score was 0.79.

Take `COc1c(C)cc(-c2cc3c(c(CCc4ccccc4)n2)[Si](C(C)C)(C(C)C)O[C@H]3c2ccccc2)cc1C`: the z-score was 0.0911.

For `C=CCOC(=O)[C@H]1[C@@H]2C(=O)O[C@@H](c3ccccc3)[C@@H](c3ccccc3)N2[C@@H](c2ccc(OCCOC(=O)[C@H]3C[C@H]4C(=O)NCC(=O)N4[C@H]3c3ccc(O)cc3)cc2)[C@]12C(=O)Nc1ccccc12`, the z-score is 0.182.

Take `CCCCCCc1nc(Cc2cc(OC)c(OC)c(OC)c2)c(C)c2c1[Si](C(C)C)(C(C)C)OC2`: the z-score is -0.386.

For `CC[C@H]1C2=C3C(CC[C@H]4C(OCc5ccc(F)cc5C(F)(F)F)OC[C@](C)([C@@H]34)N(C(=O)OC(C)(C)C)C2)C(COC(C)=O)C1COC(C)=O` (stereo partly drawn), the z-score was 0.294.

Turning to `COCCOC(=O)N1C(=O)[C@@]2(c3cc(C#CCC(C(=O)OC)C(=O)OC)ccc31)[C@H](C(=O)N1CCc3cc(OC)c(OC)cc3C1)[C@H]1C(=O)O[C@H](c3ccccc3)[C@H](c3ccccc3)N1[C@@H]2c1ccccc1OCCO`, the z-score was -0.252.

As for `C=C[C@@H](CO)NS(=O)(=O)c1ccc(Br)cc1`, the z-score was -0.695.

Regarding `[N-]=[N+]=NCc1ccccc1[C@H]1OC(c2ccc(OCCCO)cc2)=N[C@@]1(Cc1ccccc1N=[N+]=[N-])C(N)=O`, the z-score is 0.516.

For `COCCCNC(=O)[C@@]1(CCC(=O)OC(C)(C)C)N=C(c2ccc(OCCCO)cc2)O[C@H]1c1ccccc1`, the z-score is 0.633.

As to `C=CCOC(=O)[C@@H]1[C@H]2C(=O)O[C@H](c3ccccc3)[C@H](c3ccccc3)N2[C@H](c2ccc(OCCOC(=O)[C@@H]3C[C@@H]4C(=O)N[C@@H](CC(C)C)C(=O)N4[C@@H]3c3ccc(O)cc3)cc2)[C@@]12C(=O)Nc1ccc(I)cc12`, the z-score was -0.838.

On to `CN1C2C=C(c3ccc(CO)cc3)C(C3C(=O)N(C(N)=O)C(=O)C32)C1C1CC1` (stereo not drawn), for which the z-score was 0.169.

In the case of `CC(C)(C)OC(=O)CC[C@@]1(C(=O)N2CCOCC2)N=C(c2ccc(OCCCO)cc2)O[C@@H]1c1ccccc1CN=[N+]=[N-]`, the z-score is 0.291.

As to `COCCOC(=O)N1C(=O)[C@@]2(c3cc(C#CCCO)ccc31)[C@H](c1ccc(O)cc1)N1[C@H](c3ccccc3)[C@H](c3ccccc3)OC(=O)[C@H]1[C@@H]2C(=O)NC[C@H](O)c1ccccc1`, the z-score was 0.345.

Regarding `COC(=O)[C@@]1(Cc2ccc(F)cc2)[C@H]2c3cc(C(=O)N4CCCC4)n(Cc4ccc(OC(F)(F)F)cc4)c3C[C@H]2CN1C(=O)c1ccccc1`, the z-score is 0.639.

With `COc1cccc(C)c1NC(=O)O[C@H]1[C@H](OC(=O)Nc2ccccc2-c2ccccc2)[C@@H](OC(=O)Nc2ccccc2-c2ccccc2)[C@@H](OC)O[C@@H]1CO`, the z-score was 0.604.

As to `COCCOC(=O)N1C(=O)[C@@]2(c3cc(C#CC4=CCCCC4)ccc31)[C@H](c1ccc(O)cc1)N1[C@H](c3ccccc3)[C@H](c3ccccc3)OC(=O)[C@H]1[C@@H]2C(=O)N1CCc2cc(OC)c(OC)cc2C1`, the z-score is 0.404.

On to `C=C(CCCC)C(=O)CC[C@@H](OC(C)=O)c1ccc(OCCO)cc1`, for which the z-score is -0.266.

Take `CC(C)(C)OC(=O)CC[C@]1(C(=O)N2CCOCC2)COC(c2ccc(OCCCO)cc2)=N1`: the z-score was -0.0926.

Take `CC1CC/C=C\[C@H]2OC34C=CCN(CCN5CCOCC5)C(=O)[C@H]3N(C(CO)C(C)C)C(=O)[C@@H]4C2C(=O)O1` (stereo partly drawn): the z-score was 0.284.

As to `C[C@@]1([C@@H](NS(=O)(=O)c2cccc3cccnc23)c2ccc(-c3ccccc3)cc2)C[C@H]1C1CCCCC1`, the z-score was 0.534.

`COc1ccc(CCNC(=O)[C@@]2(c3ccc([N+](=O)[O-])cc3)CC(=O)N(C3CCCCC3)[C@@H]2c2ccc(CO)cc2I)cc1`: the z-score is 0.294.

On to `CCOC(=O)C[C@H]1[C@H](OC(=O)c2ccc(-c3ccccc3)cc2)[C@@H](NC(=O)c2ccc(-c3ccccc3)cc2)c2cc(OCCCO)ccc2N1C(=O)c1ccccc1`, for which the z-score was 0.205.
